SMILES strings stand for the structures. Compounds without any hit were thinned out: in the full panel of roughly 83,000, 20% have a hit.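 Growth was measured after 48 h exposure to one concentration of compound in 96-well plates. Values under 10 count as active.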 The source made the active and inactive calls.

The experiment concerns M14 melanoma. Nature of the experiment: NCI-60 one-dose screen, 48 h (100 = growth as untreated, 0 = no growth, -100 = all killed). The note with it: 10 µM unless noted.
With `CCOC(=O)c1ccc(N(CCC(=O)O)C(C)=O)cc1`, the growth was 105% (inactive).

Regarding `Nc1c(C(=O)Nc2cccc(Cl)c2)sc2ncc(Br)cc12`, the growth was 79.9% (inactive).

Turning to `CSC(=S)N/N=C(\C)c1ccccn1`, the growth was 1.91% (active).

Regarding `CC(=O)O[C@H]1[C@H](CC#CC#CC[C@@H]2C[C@]3(C)[C@H]4CC=C5[C@H]6[C@@H](C)[C@H](C)CC[C@]6(C(=O)NCCCCCCCCN)CC[C@@]5(C)[C@]4(C)CC[C@H]3C(C)(C)[C@H]2OC(C)=O)C[C@]2(C)[C@H]3CC=C4[C@H]5[C@@H](C)[C@H](C)CC[C@]5(C(=O)NCCCCCCCCN)CC[C@@]4(C)[C@]3(C)CC[C@H]2C1(C)C`, the growth was 102% (inactive).

For the compound `CC(C)COC(=O)NC(C)(C)C`, the growth was 104% (inactive).

`CCC(=O)NC(O)C(Cl)(Cl)C(C)Cl` (centres undefined): the growth is 98.7% (inactive).

Turning to `C#CCNC(=S)N/N=C(\C)c1ccccn1`, the growth was -21.7% (active).

Turning to `COc1ccc(-c2nnc(SCC(=O)Nc3ccc(C(=O)/C=C/c4ccc(Cl)cc4)cc3)n2-c2ccccc2)cc1`, the growth is 85.9% (inactive).

For the compound `CC1CCN(Cc2ccc(NC(=O)c3cc4ccc5cccnc5c4[nH]3)cc2)CC1`, the growth was -22.5% (active).

Regarding `CC(C)N1CCN(c2ccncc2S(=O)(=O)N2CCN(C)CC2)CC1`, the growth is 99.5% (inactive).

Turning to `O=C(/C=C/c1ccccc1)n1c(-c2ccccc2)nc2ccccc21`, the growth was 104% (inactive).

As for `COC1CC(N)C2OC(c3ccccc3)OCC2O1` (centres undefined), the growth is 107% (inactive).

For `COc1cccc(NC(=O)[C@H](C(C)C)n2c(=O)[nH]c3ccccc3c2=O)c1`, the growth is 107% (inactive).

As to `COc1ccc(-c2cnc3ccnn3c2-c2cc(OC)c(OC)c(OC)c2)cc1`, the growth was 21.5% (inactive).

With `COc1cc2cc(C(=O)Nc3ccccc3)c(N)nc2cc1OC`, the growth was -67.3% (active).

For the compound `O=C(C=P(c1ccccc1)(c1ccccc1)c1ccccc1)CCl`, the growth is -61.5% (active).

Regarding `CCCCCCCCCCCCCCCCS(=O)(=O)Nc1cc(C(=O)NN)cc(C(=O)NN)c1`, the growth is 88% (inactive).

`COS(=O)(=O)CCN(CCOS(C)(=O)=O)S(C)(=O)=O`: the growth was 94.3% (inactive).

In the case of `CCn1c(CN2CCN(Cc3ccccc3)CC2)nc2cc(NC(=O)c3cccs3)ccc21`, the growth was -64.6% (active).

As to `CC(=O)c1ccc(-n2c(-c3cc(-c4ccsc4)n[nH]3)n[nH]c2=S)cc1`, the growth was 97.8% (inactive).

Turning to `CCN(CC)Cc1cc(Nc2ccnc3cc(Cl)ccc23)cc(-c2ccc(Cl)cc2)c1O`, the growth is 10.2% (inactive).

On to `O=C(NCC(c1ccsc1)N1CCCCCC1)c1ccc(C(F)(F)F)cc1` (centres undefined), for which the growth is 93% (inactive).

As for `COc1cc(NC(C)CCCN)c2ncccc2c1Oc1ccc(Cl)cc1` (centres undefined), the growth was 74.4% (inactive).

Take `O=C(c1ccccc1)N(CCCCl)C(=O)N(CCCCl)C(=O)c1ccccc1`: the growth was 96.4% (inactive).

In the case of `COc1ccc(C2=CC(c3ccc(OC)cc3Br)N3C=CSC3=N2)cc1` (centres undefined), the growth is 25.2% (inactive).

Regarding `CC(=O)c1nn(-c2ccccc2)/c(=N\N=C\c2coc3ccc(F)cc3c2=O)s1`, the growth was 93.5% (inactive).

With `O=C(c1ccc(C(F)(F)F)c(Cl)c1)N(Cc1ccc(Cl)cc1)c1ccc(-c2cc(C(F)(F)F)[nH]n2)c(O)c1`, the growth was 10.9% (inactive).

In the case of `C/C(=N\OC(=O)Nc1cccc(Cl)c1)c1ccccc1`, the growth is 108% (inactive).

Turning to `C/C(=C\C(=N\N=C(N)N)c1ccc(Cl)cc1)c1ccc(Cl)cc1`, the growth was -79.7% (active).

In the case of `O=C(NO)c1ccc(NCc2csc3ccccc23)cc1`, the growth is 59.4% (inactive).

As to `C#CC[C@@H]1C[C@]2(C)[C@H]3CC=C4[C@H]5CC(C)(C)CC[C@]5(C(=O)NCCCCN)CC[C@@]4(C)[C@]3(C)CC[C@H]2C(C)(C)[C@H]1OC(C)=O`, the growth is 2.23% (active).

For `Oc1ccc(Cl)cc1-c1cc(-c2ccccc2Cl)[nH]n1`, the growth was 84.9% (inactive).

On to `CC1C2CCC(C2)C1COCCOCCO` (centres undefined), for which the growth is 112% (inactive).

`O=C1C(Cl)=C(N/N=c2/[nH][nH]/c(=N/NC3=C(Cl)C(=O)c4ccccc4C3=O)c3ccccc23)C(=O)c2ccccc21`: the growth was 92.8% (inactive).

As for `COc1ccc(/C=c2\c(=O)n(-c3ccccc3)c3nn4c(n23)=NNC42CCCCC2)cc1`, the growth is 102% (inactive).

`CCNC(=S)N(Cc1ccccc1)Cc1ccccc1`: the growth is 108% (inactive).

Take `N#CC1=C(N)Oc2nc[nH]c(=O)c2C1c1cccs1` (centres undefined): the growth was 111% (inactive).

As to `CCN(C(=O)Nc1cccc2ccccc12)c1ccccc1`, the growth is 106% (inactive).

Regarding `COc1ccc(-c2nc(-c3cc(OC)cc(OC)c3)[nH]c2-c2ccc(OC)cc2)cc1`, the growth was 49.7% (inactive).
